{
  "source": "PubChem BioAssay (NCATS)",
  "note": "Results filed as inconclusive are left out. Calls of active or inactive are those of the source. Calls follow the shape of the dose curve; as a rule, active = well fitted inhibition curve with a large enough effect; inconclusive = small, poorly fitted or top-dose-only effect; inactive = flat fitted curve, though single readings scatter.",
  "data": [
    {"system": "HEK293T", "assay": "qHTS assay to identify novel small-molecules to repurpose for Merkel cell carcinoma treatment (AID 1296009); also: nearly all actives have a fitted effect of over 60% in size", "conditions": "MCC and control cell lines, CellTiter-Glo viability, 72 h; series mostly up to 44.8 µM", "how_it_was_run": "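Luminescence from CellTiter-Glo, read 10 min after addition at room temperature, reported viability following a 72 hr, 37 degree celsius treatment with NPC or MIPE compounds in titration; values normalized to plate controls.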", "values": [
      {"smiles": "CC1=CC(=O)C2C(C)(C)CCCC2(C)C12CCC1(COC(=O)C1)O2", "note": "(configuration not stated)", "outcome": "inactive"},
      {"smiles": "CCOc1ccc(C(Nc2ccccn2)c2ccc3ccc(C)nc3c2O)cc1C", "note": "(configuration not stated)", "outcome": "inactive"},
      {"smiles": "C/C=C/C=C/C=C/C(=O)O[C@@H]1C=C(CO)C(O)(C(=O)O)[C@@]2(C)CCCC(C)(C)[C@H]12", "note": "(some centres not stated)", "outcome": "inactive [at 17.4 µM]"},
      {"smiles": "CC(=O)O[C@@H]1[C@H](O[C@@H]2OC[C@](O)(CO)[C@H]2O)[C@@H](O[C@@H]2O[C@@H](C)[C@H](O)[C@@H](O)[C@H]2O)[C@H](OC(=O)[C@]23CCC(C)(C)C[C@H]2C2=CCC4[C@@]5(C)C[C@H](O)[C@H](O[C@@H]6O[C@H](C(=O)O)[C@@H](O)[C@H](O)[C@H]6O)[C@@](C)(C(=O)O)C5CC[C@@]4(C)[C@]2(C)CC3)O[C@@H]1C", "note": "(some centres not stated)", "outcome": "inactive [at 9.27 µM]"},
      {"smiles": "COc1ccc(/C=C/C(=O)O[C@@H]2[C@@H](O)[C@H](C)O[C@@H](OC3C4C=COC(O[C@@H]5O[C@H](CO)[C@@H](O)[C@H](O)[C@H]5O)C4C4(CO)OC34)[C@@H]2O)cc1OC", "note": "(some centres not stated)", "outcome": "inactive [at 17.4 µM]"},
      {"smiles": "COc1cc(C/C(=C/NC(C)=O)N(CC(=O)Cc2ccccc2)C(C)=O)cc2c1OCO2", "outcome": "inactive [at 17.4 µM]"},
      {"smiles": "C[C@@H]1O[C@@H](O[C@H]2[C@H](O[C@H]3[C@H](O[C@H]4CC[C@@]5(C)C(CC[C@]6(C)C5CC=C5[C@@H]7CC(C)(C(=O)O)C[C@@H](O)[C@]7(C)CC[C@]56C)[C@@]4(C)CO)O[C@H](C(=O)O)[C@@H](O)[C@@H]3O)O[C@H](CO)[C@H](O)[C@@H]2O)[C@H](O)[C@H](O)[C@H]1O", "note": "(some centres not stated)", "outcome": "inactive [at 9.27 µM]"},
      {"smiles": "CC(C)CC(=O)O[C@@H]1OC=C(CO[C@@H]2O[C@H](CO[C@@H]3O[C@H](CO)[C@@H](O)[C@H](O)[C@H]3O)[C@@H](O)[C@H](O)[C@H]2O)[C@H]2C[C@H](O)[C@@H](CO)[C@@H]12", "outcome": "inactive [at 17.4 µM]"},
      {"smiles": "Cc1nnc(C(C)C)n1C1CC2CCC(C1)N2CCC(NC(=O)C1CCC(F)(F)CC1)c1ccccc1", "note": "(configuration not stated)", "outcome": "inactive"},
      {"smiles": "CC(C)C(C#N)O[C@@H]1O[C@H](CO[C@@H]2OC[C@](O)(CO)[C@H]2O)[C@@H](O)[C@H](O)[C@H]1O", "note": "(some centres not stated)", "outcome": "inactive"},
      {"smiles": "CC(C)[C@H]1CCC(CO)=C[C@@H]1/C=C(\\CO)C(=O)O", "outcome": "inactive"},
      {"smiles": "COc1cc(/C=C/C(=O)OC[C@H]2O[C@H](O[C@]3(CO)O[C@H](CO)[C@@H](O)[C@@H]3O)[C@H](O)[C@@H](O)[C@@H]2O)cc(OC)c1O", "outcome": "inactive [at 17.4 µM]"},
      {"smiles": "CC(=O)N1c2ccccc2C2(O)CC3C(=O)NC(CC(C)C)C(=O)N3C12", "note": "(configuration not stated)", "outcome": "inactive"},
      {"smiles": "O=C(/C=C/c1ccc(O)cc1)OCC1=CC2OC(=O)C3=CO[C@@H](O[C@@H]4O[C@H](CO)[C@@H](O)[C@H](O)[C@H]4O)[C@H]1[C@@H]32", "note": "(some centres not stated)", "outcome": "inactive [at 17.4 µM]"},
      {"smiles": "CC1CCC2C(C(=O)O)=CC3C(O)C(C)(C)CC123", "note": "(configuration not stated)", "outcome": "inactive"},
      {"smiles": "COc1cc(/C=C/C(=O)OC2[C@H](O)CC(O)(C(=O)O)C[C@H]2O)ccc1O", "note": "(some centres not stated)", "outcome": "inactive"},
      {"smiles": "COC(=O)C[C@@H]1C(C(=O)O)=CO[C@@H](O[C@@H]2O[C@H](CO)[C@@H](O)[C@H](O)[C@H]2O)/C1=C\\COC(=O)/C=C\\c1ccccc1", "outcome": "inactive [at 17.4 µM]"},
      {"smiles": "O=C1C[C@@H](c2ccc(O)cc2)Oc2cc(O)ccc21", "outcome": "inactive"},
      {"smiles": "C[C@H](NCc1ccc(OCc2ccccc2F)cc1)C(N)=O", "outcome": "inactive"},
      {"smiles": "C=C1CCC2C(C)(CO[C@@H]3O[C@H](CO)[C@@H](O)[C@H](O)[C@H]3O)C(O)CCC2(C)C1C(=O)CC1=CCOC1=O", "note": "(some centres not stated)", "outcome": "inactive [at 17.4 µM]"},
      {"smiles": "CCOC(=O)c1c(C)nn(-c2cccc([N+](=O)[O-])c2)c1C", "outcome": "inactive"},
      {"smiles": "OCCc1ccc(O[C@@H]2O[C@H](CO)[C@@H](O)[C@H](O)[C@H]2O)c(O)c1", "outcome": "inactive"},
      {"smiles": "CC(=O)O[C@H]1C[C@@H]2[C@]3(CC[C@]4(C)[C@@H](C5(C)CCC(C(C)(C)O)O5)[C@@H](O)C[C@@]24C)C[C@@]32CC[C@H](O[C@@H]3OC[C@@H](O)[C@H](O)[C@H]3O)C(C)(C)[C@H]12", "note": "(some centres not stated)", "outcome": "inactive [at 17.4 µM]"},
      {"smiles": "CC(C)(O)C1CCC2(C)C3C(O)C4C(C13)C42CO", "note": "(configuration not stated)", "outcome": "inactive"},
      {"smiles": "CCC(CCO[C@@H]1O[C@H](CO[C@H]2OC[C@](O)(CO)[C@H]2O)[C@@H](O)[C@H](O)[C@H]1O)C(C)(C)O", "note": "(some centres not stated)", "outcome": "inactive [at 17.4 µM]"},
      {"smiles": "C=CC1C(O[C@@H]2O[C@H](CO)[C@@H](O)[C@H](O)[C@H]2O)OC=C(C(=O)OC)C1CC(=O)O", "note": "(some centres not stated)", "outcome": "inactive [at 17.4 µM]"},
      {"smiles": "CC1=CC(=O)C[C@H]2[C@@H]1CC[C@@H](C)[C@]21CO[C@H](c2ccoc2)C1=O", "outcome": "inactive"}
    ]}
  ]
}
